Most compounds without a hit are left out; they make up all but 11% or so of the library.
NPR1 antag: antagonists of human natriuretic peptide receptor Npr1. P16066. HEK293 hNpr1 GloSensor cGMP, ANP-stimulated luminescence. Potency, µM (highest dose often 46.3 µM), for the others: at the top dose activity change, negative = inhibition, hits mostly inhibitors. hit rate 1.6% among 76,000. AID 1347048; calls by dose curve; further: on the % scale 0 is the no-effect control and ±100 the full control effect; nearly all actives have a fitted effect of over 60% in size
Target sequence (P16066 whole entry, looked up): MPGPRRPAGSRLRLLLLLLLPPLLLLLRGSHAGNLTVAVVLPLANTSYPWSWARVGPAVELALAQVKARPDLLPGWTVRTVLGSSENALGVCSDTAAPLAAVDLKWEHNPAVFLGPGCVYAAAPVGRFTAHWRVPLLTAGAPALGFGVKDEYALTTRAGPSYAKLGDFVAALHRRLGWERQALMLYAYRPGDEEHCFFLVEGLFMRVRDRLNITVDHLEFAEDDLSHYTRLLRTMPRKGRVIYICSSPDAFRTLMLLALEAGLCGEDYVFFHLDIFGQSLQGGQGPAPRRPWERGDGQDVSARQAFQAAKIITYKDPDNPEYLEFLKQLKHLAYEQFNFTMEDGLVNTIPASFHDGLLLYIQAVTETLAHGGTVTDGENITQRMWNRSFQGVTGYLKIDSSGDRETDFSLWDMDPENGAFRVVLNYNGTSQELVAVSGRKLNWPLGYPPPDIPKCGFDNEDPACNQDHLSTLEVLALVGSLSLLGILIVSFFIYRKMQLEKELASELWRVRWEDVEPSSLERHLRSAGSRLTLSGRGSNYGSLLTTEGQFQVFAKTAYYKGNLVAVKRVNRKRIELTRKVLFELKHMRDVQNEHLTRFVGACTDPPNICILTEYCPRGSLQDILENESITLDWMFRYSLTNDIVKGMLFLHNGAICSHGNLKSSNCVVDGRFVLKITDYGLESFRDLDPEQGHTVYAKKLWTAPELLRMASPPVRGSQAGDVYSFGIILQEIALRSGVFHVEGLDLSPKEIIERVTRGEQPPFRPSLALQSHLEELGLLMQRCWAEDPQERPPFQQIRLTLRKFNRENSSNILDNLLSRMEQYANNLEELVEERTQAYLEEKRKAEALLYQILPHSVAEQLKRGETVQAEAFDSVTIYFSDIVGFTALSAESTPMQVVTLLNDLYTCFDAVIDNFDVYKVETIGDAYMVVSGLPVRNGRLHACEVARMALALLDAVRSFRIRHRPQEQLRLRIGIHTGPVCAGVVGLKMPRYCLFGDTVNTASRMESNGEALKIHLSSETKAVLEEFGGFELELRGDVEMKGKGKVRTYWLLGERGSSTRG
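HEK293 cells stably expressing human Npr1 and cGMP GloSensor pGS-40F, loaded 2 h with 2% GloSensor reagent, given compound 30 min at room temperature. Luminescence read before and 20 min after 0.1 nM hNppA.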
FLuc inh-1: Photinus pyralis luciferase inhibition | purified P. pyralis luciferase, luminescence, biochemical | Potency, µM (series often up to 115 µM), hits mostly inhibitors | hit rate 2.5% among 76,000; further: on the % scale 0 is the no-effect control and ±100 the full control effect; nearly all actives have a fitted effect of over 65% in size
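Inhibitors were tested against purified firefly luciferase in a biochemical, low-substrate format (both substrates at 10uM) and luminescence measured with a CCD imager.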
NIH3T3 tox: kills NIH 3T3 cells; hit rate 4.3% among 94,000; NIH 3T3 viability, CellTiter-Glo ATP luminescence, 48-72 h; AID 1345082; Potency, µM (doses to about 96.7 µM), for the others: at the top dose activity change, negative = cytotoxicity, actives largely listed as inhibitors; further: on the % scale 0 is the no-effect control and ±100 the full control effect; nearly all actives have a fitted effect of over 55% in size
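NIH 3T3 cells at 400 cells/well received 23 nL of compound by pintool and were incubated 48 or 72 h at 37 °C. Viability was read as ATP-coupled CellTiter-Glo luminescence.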
HEK cytotox: cytotoxic compounds in HEK 293 cells; HEK 293 viability, ATP luminescence (CellTiter-Glo), 48-72 h; Potency, µM (highest dose often 115 µM), without a hit: at the top dose activity change, negative = cytotoxicity, actives largely listed as inhibitors; hit rate 6.6% among 94,000; AID 1345083; further: on the % scale 0 is the no-effect control and ±100 the full control effect; nearly all actives have a fitted effect of over 60% in size
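250 HEK 293 cells/well; compound by pintool; incubated 48 or 72 hr at 37 degree Celsius; CellTiter-Glo added, 10 min RT, luminescence imaged.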
FLuc SDR -ATP: firefly luciferase binding stabilization, ATP absent; hit rate 7.8% among 1,300; shares compounds with FLuc inh-1; Potency, µM (top dose mostly 32.7 µM), for the others: top-dose activation (signal gain), actives largely listed as activators; AID 1963318; Purified FLuc-C-HiBiT, Nano-Glo HiBiT luminescence, no ATP; further: nearly all actives have a fitted effect of over 55% in size
FLuc SDR ATP: stabilizes firefly luciferase with ATP present | hit rate 8.7% among 1,300 | Potency, µM (top dose mostly 32.7 µM), without a hit: at the top dose activation (gain of signal), most hits filed as activators | purified FLuc-C-HiBiT + ATP, HiBiT complementation luminescence | shares compounds with FLuc inh-1;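 further: signal reports ligand binding via conformational change of the enzyme rather than luciferase catalysis; % of control where 0% means no effect; nearly all actives have a fitted effect of over 55% in size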
FLuc inh-2: inhibitors of firefly luciferase enzymatic activity. shares compounds with FLuc inh-1. purified FLuc-C-HiBiT enzyme, luciferin luminescence. Potency, µM (doses to about 32.7 µM), for inactives: at the top dose activity change, negative = inhibition, most hits filed as inhibitors. hit rate 42% among 1,300. AID 1963320; further: on the % scale 0 is the no-effect control and ±100 the full control effect; nearly all actives have a fitted effect of over 70% in size
* hit, by the source's call; i = inactive; ? = inconclusive; . = no result shown; [ ] = dose if it differs, or a comment. Unless noted, the call rests on the fitted dose curve; in most records, active means well fitted curve in the direction sought with a large enough effect; inconclusive means small, poorly fitted or top-dose-only effect, or another doubt; inactive means no such curve, though single readings can be large; an effect the other way counts as inactive or inconclusive. Potency means the concentration at half of the fitted maximal effect.

SMILES | NPR1 antag | FLuc inh-1 | NIH3T3 tox | HEK cytotox | FLuc SDR -ATP | FLuc SDR ATP | FLuc inh-2
Cc1nn(-c2ccccc2)c2c1C(C(C)C)N(C1CCCN(C(=O)C3CCCC3)C1)C2=O (centres undefined) | . | . | -19% | -10% | . | . | .
COc1ccccc1-c1cc(C(=O)Nc2cccc(F)c2)c2cnn(C)c2n1 | . | . | ? | -30% | . | . | .
Cc1ccc(C(=O)NCCn2cccc2-c2nc(-c3ccc4c(c3)OCO4)no2)cn1 | -25% | 13µM* | ? | 28µM* | 26% | 17% | ?
CSCC(=O)N[C@H]1CCN2C(=O)c3cc(/C=C/c4ccccc4)ccc3NC(=O)[C@H]12 | 2%[70.6 µM] | 11µM* | -26%[174 µM] | ? | 17%[49.3 µM] | 10%[49.3 µM] | ?
O=C(NCCc1ccccc1Cl)c1ccc2c(c1)nc1n2CCOC1 | . | . | . | . | ? | ? | 7µM*
CC(=O)Nc1ccc(NC(=O)c2cc(-c3ccc4c(c3)OCCO4)on2)cc1 | . | . | . | . | ? | ? | 0.62µM*
O=S(=O)(Cc1ccccc1)N1CCCC(Cc2noc(-c3cnccn3)n2)C1 (centres undefined) | 0% | i | i | 1% | . | . | .
COc1ccc(-c2cc(N3CCCC(NC(=O)c4cccc(OC)c4)C3)n[nH]2)cc1 (centres undefined) | -25% | 7.1µM* | ? | 25µM* | 18% | 16% | ?
O=C(Cc1cccc(F)c1)NCCn1ccn2nc(-c3ccc(F)cc3)cc2c1=O | -16% | ? | -22% | ? | . | . | .
CSc1cccc(NC(=O)C2CCN(C(=O)c3ncn4c3COC(c3ccc(F)cc3)C4)CC2)c1 (centres undefined) | ? | ? | -9% | -29% | . | . | .
Cc1ccc(-c2cccc(CN3CCCC(NC(=O)NC(C)C)C3)c2)cc1Cl (centres undefined) | . | . | ? | -11% | . | . | .
Cc1cnc(C)n1C1CCN(S(=O)(=O)c2ccc(C#N)cc2)CC1 | 8% | i | -16% | -13% | . | . | .
O=C(NCc1ccco1)C1CCN(C(=O)c2ncn3c2COC(c2ccccc2)C3)CC1 (centres undefined) | -21% | 5µM* | 0% | 1% | 15% | 2.5µM* | 2.5µM*
N#Cc1c(-n2ncnc2-c2ccc(Br)cc2)sc2c1CCCCC2 | . | . | . | . | 23% | 21% | 9.9µM*
CC1(NC(=O)C2CC2)CN(Cc2nc(-c3cccc(F)c3)cs2)C1 | 25µM* | 2.8µM* | -20%[138 µM] | ? | ? | 19%[49.3 µM] | ?
COc1ccc(-c2cnc3[nH]cc(CC(=O)N4CCN(c5ccccn5)CC4)c3c2)cc1 | ? | 7.1µM* | ? | 79µM* | 24%[49.3 µM] | 15%[49.3 µM] | ?
O=C(O)c1cccc(-c2noc(-c3cccc(C(F)(F)F)c3)n2)c1 | . | . | . | . | ? | 0.039µM* | 0.016µM*
COCCNC(=O)C1CCN(C(=O)c2nnn3c2COC(c2ccc(C)cc2)C3)CC1 (centres undefined) | -2% | 5.6µM* | i | 9% | 12% | ? | ?
O=C1Nc2ccc(-c3cccc(C(F)(F)F)c3)cc2C(=O)N2CCN(C(=O)c3cccnc3)C[C@H]12 | -4% | i | -19% | ? | . | . | .
O=C(NC1CCOCC1)C1CCN(c2nccc(Nc3ccccc3F)n2)CC1 | . | . | -24% | i | . | . | .
Cc1c(NC(=O)Cc2ccccc2)cccc1-c1nc2ccccc2s1 | . | . | . | . | ? | 17% | ?
COc1ccc(-c2noc(-c3ccc(C)cc3Cl)n2)cc1OC | . | . | . | . | 20% | 12% | ?
CCOc1ccccc1CN1C[C@@H](CO)[C@H](NC(=O)C2CC2)C1 | 2% | i | -9% | -3% | . | . | .
Cc1nonc1COc1ccc(C(=O)Nc2cccc(-c3nc4ccccc4s3)c2)cc1 | . | . | . | . | 9% | 10% | ?
O=C(NC1CCCCC1)C1CCc2nnc(-c3ccc(F)cc3)n21 (centres undefined) | . | . | -14%[138 µM] | -12%[172 µM] | . | . | .
SMILES | NPR1 antag | FLuc inh-1 | NIH3T3 tox | HEK cytotox | FLuc SDR -ATP | FLuc SDR ATP | FLuc inh-2
CN1CCN(C(=O)c2ccc3nnc(-c4cccnc4)n3c2)CC1 | . | . | -15%[138 µM] | -10%[172 µM] | . | . | .
CC(C)c1ccc(C2=CC(c3ccc(C(C)C)cc3)n3nnnc3N2)cc1 (centres undefined) | . | . | . | . | 11% | 10% | 0%
Cc1ccc2nc(-c3cccc(NC(=O)CSc4ccc(Cl)cc4)c3)oc2c1 | . | . | . | . | 31% | 18% | ?
COCCn1c(C)cnc1CC1CCN(C(=O)CC2CCCCC2)C1 (centres undefined) | . | . | -25% | -14% | . | . | .
COc1ccc(CCC(=O)N2Cc3c(C(=O)N4CCCC4)nn(C)c3C2)cc1 | . | . | -15% | -1% | . | . | .
Cn1nc(-c2ccc3c(c2)OCCO3)nc1N1CCCCC1 | ? | 4µM* | ? | -4% | ? | ? | 9.9µM*
O=C(c1ccc(F)c(F)c1)N1CCN(c2cc(-c3ccc(F)cc3)[nH]n2)CC1 | ? | i | ? | ? | . | . | .
Cn1ccc2c(C(=O)NCCC(N)=O)nc(-c3ccccc3C(F)(F)F)cc21 | 4%[70.6 µM] | i | ? | ? | . | . | .
CCC(=O)Nc1cc(-c2nc3ccccc3s2)c(Cl)cc1Cl | . | . | . | . | 17% | 11% | -5%
COc1ccccc1-c1ncc2c(n1)OCCN(c1cccc(C(F)(F)F)c1)C2=O | -5%[70.6 µM] | i | ? | ? | . | . | .
CC(C)NC(=O)c1ccc2oc(-c3ccncc3)nc2c1 | . | . | -30%[138 µM] | ? | . | . | .
O=C(Nc1cccc(-c2ccc(N3CCOCC3)nn2)c1)Nc1cc(F)ccc1F | 10µM* | 0.89µM* | ? | 79µM* | ? | ? | 2.5µM*
COc1cccc(-c2nc(CN3CCCC3=O)no2)c1 | 5% | ? | -3% | 12% | . | . | .
CCOc1ccc(-n2nc(CO)c(C(=O)NCc3cccc(OC)c3)n2)cc1 | . | . | . | . | 23% | 15% | ?
C[C@@H]1C(=O)O[C@H]2[C@H]1CC[C@@]1(C)Cc3sc(NC(=O)c4c(F)cccc4F)nc3[C@@H](C)[C@H]21 | ? | 2.2µM* | -29% | ? | 20% | 19% | 9.9µM*
CCCC(=O)N1CCN(c2nc3ccc(F)cc3s2)CC1 | . | . | . | . | 25% | ? | 11µM*
O=C(Nc1ccc(Cl)cc1)N1CCC(Oc2ncccc2C(=O)N2CCCCC2)C1 (centres undefined) | -1% | i | ? | 4% | . | . | .
O=C1c2cnc(-c3ccc(Cl)cc3)nc2OCCN1CC1CC1 | . | . | . | . | 24%[49.3 µM] | ? | 4µM*

Screening results deposited in PubChem BioAssay by National Center for Advancing Translational Sciences (NCATS).
